Here are results for 19 compounds from PubChem BioAssay (NCATS).

Unmarked numbers belong to inactive results. Records with an inconclusive call do not appear. Activity calls are given as the source filed them. Unless noted, calls follow the shape of the dose curve; as a rule, active = well fitted curve in either direction with a large enough effect (not every such curve was filed as active); inconclusive = small, poorly fitted or top-dose-only effect, or another doubt; inactive = flat fitted curve, though single readings scatter.

A short description of experiment [1]: AP1 Signaling Pathway (AID 357). Also: % is scaled to controls: 0 for no effect and ±100 for the full control effect. Conditions: ME-180 AP-1-bla reporter, EGF-induced, beta-lactamase ratio, 5 h; at 17.2 µM (top of the series) unless noted. A digest of the protocol: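 Cells are seeded overnight, exposed to compound titrations and an EC50 level of EGF for 5 hours at 37 °C, then loaded with CCF4 dye for 2.5 hours. Beta-lactamase activity under the AP-1 element is read as a blue/green ratio.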

A short description of experiment [2]: NFAT Signaling Pathway (AID 444).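 Also: carbachol stimulus at about its EC50 of 1 µM final; % is scaled to controls: 0 for no effect and ±100 for the full control effect.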 As to conditions: Jurkat NFAT-bla M1, carbachol, beta-lactamase ratio, 5 h; at 17.2 µM (top of the series) unless noted. A digest of the protocol:
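Jurkat cells with NFAT-driven β-lactamase reporter and co-expressed M1 receptor, stimulated with carbachol (final 1 uM, ~EC50), compound titration, 5 h at 37 °C. CCF4 loaded 1 h at RT; 460/530 nm ratio gave %activity and AC50.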

Experiment [3] is described as follows: Stat Signaling Pathway (AID 446).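 Also: ME-180 cervical cancer cells given 40 pM IL-6 alongside compound; SIE-controlled beta-lactamase reporter measured as 460/530 nm FRET emission ratio; % is scaled to controls: 0 for no effect and ±100 for the full control effect.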 As to conditions: ME-180 SIE beta-lactamase reporter, IL-6 stimulated, 5 h; at 17.2 µM (top of the series) unless noted. In a few lines:
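ME-180 cells carrying a SIE-driven beta-lactamase reporter are stimulated with 40 pM IL-6 for 5 h at 37C in the presence of compound. The 460/530 nm FRET substrate ratio is read after 2.5 h at RT. Data are normalised to 300 pM IL-6 and to 125 nM JAK inhibitor controls.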

Experiment [4] addresses Glucocorticoid receptor (Homo sapiens) (UniProt P04150). Description: GR-GFP Redistribution (AID 450;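 active = compounds whose dose series gives a full or clear partial fitted curve of increased nuclear translocation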; also: potency is read from the fitted curve at half-maximal effect).
Experiment [5] can be described thus: qHTS Assay for Identification of Small Molecule Agonists for Hypoxia Response Element Signaling Pathway (AID 914; active = well fitted activation curve with a large enough effect in the signal ratio, with a control signal flat, not every such curve was filed as active; the % refers to the signal ratio; also: potency is read from the fitted curve at half-maximal effect; as to activation: % of control where 0% means no effect). Conditions: ME-180 (cervical carcinoma) HRE-bla reporter, beta-lactamase ratio, CoCl2, 17 h; activation: active compounds read high. In a few lines: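 A beta-lactamase reporter under hypoxia response element control in ME-180 cells served as the system. Compound titrations plus EC50 CoCl2 ran 17 h at 37 degrees Celsius; AC50 values were fitted from %Activity.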

Chain of Glucocorticoid receptor (Homo sapiens) (P04150 whole entry, looked up): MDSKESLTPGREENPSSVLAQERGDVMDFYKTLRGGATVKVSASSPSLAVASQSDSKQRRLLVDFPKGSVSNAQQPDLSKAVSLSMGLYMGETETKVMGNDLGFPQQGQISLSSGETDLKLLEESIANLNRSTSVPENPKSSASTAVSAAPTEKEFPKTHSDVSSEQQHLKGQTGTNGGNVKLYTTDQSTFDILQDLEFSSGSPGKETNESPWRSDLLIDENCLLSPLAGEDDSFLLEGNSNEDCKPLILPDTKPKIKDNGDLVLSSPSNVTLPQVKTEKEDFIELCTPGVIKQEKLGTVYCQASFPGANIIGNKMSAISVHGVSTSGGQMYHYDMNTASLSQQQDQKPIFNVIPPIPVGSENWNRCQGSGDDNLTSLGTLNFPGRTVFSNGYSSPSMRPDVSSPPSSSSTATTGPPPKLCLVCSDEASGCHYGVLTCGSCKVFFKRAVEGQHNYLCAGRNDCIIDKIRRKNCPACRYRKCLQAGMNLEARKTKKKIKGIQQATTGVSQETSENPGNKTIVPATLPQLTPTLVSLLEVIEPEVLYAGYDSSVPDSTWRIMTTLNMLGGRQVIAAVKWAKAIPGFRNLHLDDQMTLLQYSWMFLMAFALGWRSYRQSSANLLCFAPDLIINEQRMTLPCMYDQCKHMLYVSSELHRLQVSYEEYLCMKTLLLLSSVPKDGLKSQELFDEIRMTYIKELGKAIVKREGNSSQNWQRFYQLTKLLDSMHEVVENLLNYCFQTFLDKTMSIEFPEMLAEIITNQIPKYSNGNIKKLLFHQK

As for `COCCNc1nc2c(c(=O)n(Cc3ccc(OC)cc3)c(=O)n2C)n1C`, the activity change, negative = inhibition in experiment [1] is -10.1%; in experiment [2], -7.8%. Moreover, in experiment [3], the activity, negative = inhibition is -12.3%. Further, in experiment [4], the Potency was more than 20.6 µM. In experiment [5], the activation is -9.75%.

In the case of `CC1(C)CC(=O)c2cc(C(=O)N3CCCC(C)(C)C3)c(=O)n(-c3ccccc3)c2C1`, the activity change, negative = inhibition in experiment [1] was 8.53%; in experiment [2] it was -0.00696%. In experiment [3], the activity, negative = inhibition was -7.18%. The Potency in experiment [4] is more than 20.6 µM; in experiment [5], 3.98 µM (active).

For the compound `CC(C)(C)NCc1cc2ccccc2[nH]c1=O`, the results for the activity change, negative = inhibition in experiment [1] and in experiment [2] were -4.82% and -24.2%, respectively. In addition, the activity, negative = inhibition in experiment [3] was 3.71%. Besides, in experiment [4], the Potency is more than 20.6 µM. For the same compound, the activation in experiment [5] was -14.6%.

For `CCOC(=O)c1c(C(F)(F)C(F)(F)C(F)(F)C(F)(F)F)n[nH]c1C`, the activity change, negative = inhibition in experiment [1] is 4.08%; in experiment [2], -9.51%. Further, the Potency in experiment [4] was more than 20.6 µM.

On to `CSc1cc(C)nc(N(C)C(C)=O)n1`, for which the activity change, negative = inhibition in experiment [1] was 16.9%; in experiment [2], -4.07%. For the same compound, in experiment [3], the activity, negative = inhibition is -0.18%. Moreover, the Potency in experiment [4] was more than 20.6 µM. The activation in experiment [5] is 14.1%.

Consider `Cn1cc(Br)cc2nc(C(F)(F)F)nc1-2`, for which the activity change, negative = inhibition was -3.15% in experiment [1] and -3.67% in experiment [2]. Also, the activity, negative = inhibition in experiment [3] is 3.32%. Further, the Potency in experiment [4] is more than 20.6 µM. Moreover, in experiment [5], the activation was 2.94%.

As for `CC(C)OC(=O)[C@H]1[C@H](c2ccc(Cl)cc2)[C@@](C#N)(C(N)=O)[C@@H]2C=CC(C(N)=O)=CN21`, the activity change, negative = inhibition in experiment [1] was -13.7%; in experiment [2], -5.51%. For the same compound, the Potency in experiment [4] is more than 20.6 µM.

As to `CC(C)(C)n1nnc(CCc2nnn(C(C)(C)C)n2)n1`, the activity change, negative = inhibition in experiment [1] was 1.01%; in experiment [2], -17.9%. The Potency in experiment [4] was more than 20.6 µM.

`Cc1ccccc1N1C(=O)C2ON(c3ccccc3)C(c3cccnc3)C2C1=O` (configuration not stated): the activity change, negative = inhibition was -2.7% in experiment [1] and -0.971% in experiment [2]. Also, the Potency in experiment [4] is more than 20.6 µM.

With `CN(CCCCCC(=O)/C=N/O)Cc1ccccc1`, the activity change, negative = inhibition in experiment [1] was 26.2%; in experiment [2] it was -28%. Besides, the Potency in experiment [4] was more than 20.6 µM.

Consider `c1ccc2c(c1)[nH]c1c(N3CCC4(CC3)OCCO4)ncnc12`, for which the figures for the activity change, negative = inhibition in experiment [1] and in experiment [2] were -1.63% and 7.49%, respectively. Besides, the Potency in experiment [4] was more than 20.6 µM.

Turning to `Oc1ccc(Br)cc1CNn1cnnc1`, the activity change, negative = inhibition is 2.16% in experiment [1] and 9.44% in experiment [2]. For the same compound, the Potency in experiment [4] was more than 20.6 µM.

Consider `CCCCCC(=O)N1CC2(C)CN(C(=O)CCCCC)CC(C)(C1)C2=O`, for which the activity change, negative = inhibition is 4.08% in experiment [1] and -13.6% in experiment [2]. For the same compound, in experiment [4], the Potency was more than 20.6 µM.

Turning to `Cc1cccc(OCc2nc(C)cc(=O)[nH]2)c1`, the activity change, negative = inhibition was 9.24% in experiment [1] and -0.73% in experiment [2]. In addition, the Potency in experiment [4] was more than 20.6 µM.

As for `O=C1C(=O)N(CCCn2ccnc2)C(c2ccccn2)/C1=C(/O)c1ccccc1` (configuration not stated), the figures for the activity change, negative = inhibition in experiment [1] and in experiment [2] were 15.8% and 6.66%, respectively. Further, the Potency in experiment [4] was more than 20.6 µM.

In the case of `N#C/C(C(=O)N1CCOCC1)=C1/SC(Cc2ccccc2)C(=O)N1c1ccccc1` (configuration not stated), the activity change, negative = inhibition was 6.74% in experiment [1] and -2.77% in experiment [2]. Further, the Potency in experiment [4] was more than 20.6 µM.

For `Cc1ccnc(N2CCN(c3c4c(c(C#N)c5nc6ccccc6n35)CCC4)CC2)c1`, the activity change, negative = inhibition in experiment [1] was -8.81%; in experiment [2], -1.93%. Also, the Potency in experiment [4] is more than 20.6 µM.

For `CSc1nc(N2CCCC2)c2c(c1C#N)CC(C)(C)OC2`, the figures for the activity change, negative = inhibition in experiment [1] and in experiment [2] were -20.7% and -19.8%, respectively. For the same compound, the Potency in experiment [4] was more than 20.6 µM.

On to `CC(C)(C)OC(=O)N1CC=C2C(C#N)=C(N)C(C#N)(C#N)[C@H](c3cccnc3)[C@H]2C1`, for which the activity change, negative = inhibition is 3.85% in experiment [1] and 4.36% in experiment [2]. The Potency in experiment [4] is more than 20.6 µM.
